An excerpt weighted towards active compounds, which were near 3.6% of everything screened.
LMP1 NFkB inh – reduces LMP1-driven NF-kappaB luciferase signal. LMP1-induced NF-kappaB luciferase reporter cells, luminescence. inhibition, % at 12.5 µM. hit rate 0.69% among 350,000. AID 504558; in the data active = inhibition above about 41%; inconclusive = no clear call, values can overlap the other calls;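 note: 0% = neutral control wells and 100% = reference inhibitor control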
TWEAK Fn14 block – blocks TWEAK-Fn14 interaction in a reporter cell assay. TWEAK-stimulated Fn14 reporter cells, luciferase luminescence, 8 h. inhibition, % at 10 µM. hit rate 2% among 360,000. AID 1159606; in the data active = inhibition above about 50%
TROY signal inh – blocks TROY-dependent signaling in reporter cells; inhibition, % at 10 µM; Q293 LMP1-TROYcd NF-kB luciferase reporter, 4 h; hit rate 0.98% among 360,000; AID 1347056;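 active = compounds whose plate-normalised and pattern-corrected inhibition of the luciferase reporter signal at the single screening dose is 50% or more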
HSF1 inh – HSF1 inhibition; NIH3T3-HGL HSE-luciferase, MG132-induced, luminescence 8 h; active compounds read low; activity change, negative = inhibition, % at 7.5 µM (by protocol); hit rate 0.77% among 300,000;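 active = more than half of replicate wells show activity change below -50%, luminescence cut by over half; inconclusive = some wells, but at most half, below -50%; inactive = no replicate well below -50%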;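 note: luciferase reports HSF-1 transcriptional activity via heat shock element; 0% = median of DMSO wells and -100% = zero luminescence signal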
HSF-1 act – increases HSF-1 driven luciferase reporter signal | activation, % at 9 µM | NIH3T3-HGL HSF-1 luciferase reporter, MG132, 8 h; 100% = twice DMSO control signal | AID 504408 | hit rate 1.7% among 300,000;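 active = mean replicate activation of at least 50% with a set share of replicates each reaching 50%; inconclusive = only one of those two conditions met; inactive = mean below 50% and too few replicates reaching it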;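 note: 0% = median of the neutral control wells and 100% = twice that signal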
LGR2 antag – blocks bursicon-induced cAMP signaling via Drosophila LGR2. HEK293 LGR2, CRE-luciferase, bursicon-stimulated, 4 h. AID 720647. inhibition, % at 9.99 µM. hit rate 0.35% among 380,000;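 active = drop in luminescence signal, shown as inhibition above about 50% in the replicate tests, limit read from the data, passing the limit was not always enough; inconclusive = probably only some replicates passing the limit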;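 note: agonist challenge used bursicon conditioned medium at about half maximal strength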
The depositor's hits bear a star; ? = inconclusive; . = not tested or not shown.

SMILES | LMP1 NFkB inh | TWEAK Fn14 block | TROY signal inh | HSF1 inh | HSF-1 act | LGR2 antag
COc1ccc(NC(=O)Nc2ccc3c(c2)C(=O)N([C@@H](C)CO)C[C@@H](C)[C@H](CN(C)C)OCCCC[C@H](C)O3)cc1 | . | . | . | . | . | 8
CO[C@H]1CN(C)C(=O)c2ccc(NC(=O)CC(F)(F)F)cc2OC[C@@H](C)N(C(=O)C2CCCCC2)C[C@@H]1C | . | . | . | . | . | 9
Oc1ccc(Nc2nc(-c3ccc4ccccc4c3)cs2)cc1 | -255 | 76* | 9 | -7 | -2 | .
Cc1cc(Cl)ccc1OCc1cn2cccnc2n1 | -9 | -15 | -24 | 78 | 94* | -19
Cc1noc(C)c1NC(=O)Nc1ccc2c(c1)C(=O)N([C@H](C)CO)C[C@H](C)[C@@H](CN(C)C)OCCCC[C@H](C)O2 | . | . | . | . | . | -19
CC(C)(Oc1ccc(Cl)cc1)C(=O)NC1=NN(c2ccccc2)C(=O)C1 | 1 | 19 | 55* | 1 | -19 | 5
O=C(CCN1CCCCC1)NCC[C@H]1CC[C@H](NC(=O)C2CC2)[C@H](CO)O1 | . | . | . | . | . | -8
O=C(CN1CCOCC1)N1CC(=O)N2[C@@H](CO)[C@H](c3ccc(/C=C/c4ccccc4)cc3)[C@@H]2C1 | . | . | . | . | . | -25
COc1ccc(C(=O)NCCSc2ccccn2)cc1 | 9 | 65* | 11 | 22 | 44 | .
CCCCOc1ccc(-c2nnc(-c3ccncc3)o2)cc1 | -41 | 10 | -4 | 13 | 26 | .
O=C(Nc1ccc2c(c1)OCCO2)c1[nH]c(C(F)(F)F)nc1-c1ccccc1 | . | 90* | 81* | . | . | 8
O=C(/C=C/c1ccc([N+](=O)[O-])s1)N1CCCCC1 | -56 | 47 | -13 | 46 | 61* | 4
CCCc1cc(C(=O)Nc2ccc(C(=O)c3ccccc3)cc2)n(C)n1 | 5 | 27 | 34 | 14 | 18 | 13
CCOC(=O)c1c(C)[nH]c(C2=NNC(=NC3CC3)SC2)c1C | 50* | 85* | 84* | -2 | -1 | .
O=C(C=C=Nc1ccccc1)C(=O)N=C=Cc1ccccc1 | -10 | 86* | 51* | 170 | 224* | 21
COc1cccc(CNC(=O)Cn2c(=O)c3cccn3c3ccccc32)c1 | 2 | -15 | -16 | -86* | -89 | 5
C[C@H]1CN([C@@H](C)CO)C(=O)Cc2cc(NS(C)(=O)=O)ccc2O[C@H]1CN(C)S(=O)(=O)c1ccc(Cl)cc1 | . | . | . | . | . | 26
CCOc1cc(/C=C2\C(=O)N(Cc3ccc(C)cc3)C(C)=C2C(=O)OC)ccc1O | -12 | -3 | 11 | 53 | 77* | .
CCCC(=O)Nc1ccc2c(c1)C(=O)N(C)C[C@@H](OC)[C@H](C)CN(CCc1ccccc1)[C@H](C)CO2 | . | . | . | . | . | 4
CN(Cc1ccc(F)cc1)C(=O)CN1CCN(S(=O)(=O)c2ccc3c(c2)OCCCO3)CC1 | 48* | 7 | 3 | . | . | -15
CN(C)/C=N/c1cnc(C(=O)c2ccc(Cl)cc2)n1C | -22 | 12 | -67 | 30 | 62* | .
CN(C)C(=O)c1cccc(-c2ccccc2[C@H]2[C@@H](C#N)N(C(=O)C3CCCC3)[C@H]2CO)c1 | . | . | . | . | . | 10
CCOc1ccc(Br)cc1/C(C)=N\NC1=NCCN1 | 80* | 31 | 30 | 6 | -3 | .
COCC(C)OC(=O)c1c(N)n(CC(C)C)c2nc3ccccc3nc12 (stereo unspecified) | 9 | 26 | 58* | 0 | 12 | .
COc1ccccc1CNC(=O)C[C@@H]1CC[C@H](NC(=O)CC2CC2)[C@@H](CO)O1 | . | . | . | . | . | -13
SMILES | LMP1 NFkB inh | TWEAK Fn14 block | TROY signal inh | HSF1 inh | HSF-1 act | LGR2 antag
COc1ccc2c(c1)CCc1c(C(=O)N(C)c3ccccc3)noc1-2 | -23 | -6 | -18 | 37 | 69* | -61
COCC(=O)N1CC[C@H]2[C@@H]1c1cc(-c3ccc(F)cc3)ccc1N(C)[C@H]2CO | . | . | . | . | . | -6
CC1CCN(C2=NC(=O)/C(=C/c3cccc(O)c3)S2)CC1 | -3 | -7 | 25 | 14 | 27 | -30
COCCn1c(C)cc(C(=O)CSc2nnc3ccccn23)c1C | 50* | -13 | 26 | -51* | -60 | 62*
O=C(COC(=O)c1ccc(S(=O)(=O)N2CCCC2)cc1)Nc1ccccc1Cl | -5 | 9 | 5 | . | . | -2
COc1ccc(C(NC(=O)C2CCN(CCOc3ccc(F)cc3)CC2)c2cccs2)cc1 (stereo unspecified) | . | -3 | 11 | . | . | 3
COc1cccc(C=C2Cc3ccccc3C2=O)c1 | . | -11 | -36 | . | . | 13
COc1ccc2c(c1)CCCN2C(N)=Nc1ccc(Cl)cc1 | 23 | -15 | -9 | -2 | -22 | 0
CCCNC(=O)N1[C@H](CO)[C@@H](c2ccccc2)C12CN(C(=O)C1CCCCC1)C2 | . | . | . | . | . | 3
Cc1ccsc1C(=O)Nc1ccc2c(c1)OCCO2 | 18 | 33 | -16 | 12 | 51* | 38
O=c1[nH]c(C2CCN(S(=O)(=O)c3ccc4c(c3)OCCO4)CC2)nc2c1nnn2Cc1c(F)cccc1Cl | 0 | 55* | 24 | -16 | -21 | -17
CC(C)CN(/C=N/c1sc2c(c1C#N)CCCCC2)CC(C)C | -13 | -2 | 24 | 6 | 17 | .
COc1ccccc1NC(=O)c1ccc(NS(C)(=O)=O)cc1 | 1 | -11 | 0 | 1 | 10 | .
O=C(NCc1cccnc1)/C(=C/c1ccc(-c2ccc(Cl)cc2)o1)S(=O)(=O)c1ccccc1 | -52 | 100* | 76* | 69 | 87* | 99*
NC(=O)c1ccsc1NC(=O)COC(=O)/C=C/c1ccc([N+](=O)[O-])cc1 | 0 | -2 | 34 | 2 | 12 | 0
Cc1ccc(S(=O)(=O)N2[C@@H](c3ccc(Br)cc3)C(C(=O)O)=CC[C@H]2c2ccc(Cl)c(Cl)c2)cc1 | -3 | 37 | 62* | . | . | -24
Cc1noc(C)c1S(=O)(=O)Nc1ccc2c(c1)C(=O)N([C@H](C)CO)C[C@@H](C)[C@@H](CN(C)C(=O)Nc1ccc3c(c1)OCO3)OCCCC[C@@H](C)O2 | . | . | . | . | . | 4
CCOc1ccc2nc(NC(=O)c3ccc(OC)c(S(=O)(=O)N4CCOCC4)c3)sc2c1 | -1 | 44 | 53* | -2 | -7 | .
COc1c(Cl)cccc1-c1cn2ccc(C)cc2n1 | -34 | 9 | -55 | 26 | 58* | -124
O=C(N/N=C/c1ccccn1)c1ccc(NC(=O)c2cccc([N+](=O)[O-])c2)cc1 | -8 | 11 | 27 | 11 | 20 | 14
C=CCN1C(=O)S/C(=C/c2ccsc2)C1=O | -15 | -14 | -79 | -3 | -19 | .
COc1ccccc1NC(=O)c1ccc(N2CC3CC(C2)c2cccc(=O)n2C3)c(NC(=O)c2ccncc2)c1 (stereo unspecified) | 2 | -22 | -9 | -57* | -66 | 15
C=CCN1c2ccccc2Sc2cnccc21 | -3 | 56* | 44 | . | . | 19
Cc1ccc(S(=O)(=O)N(CC(=O)N2CCc3ccccc3C2)c2ccc(Cl)c(Cl)c2)cc1 | 12 | 6 | 4 | -88* | -91 | 16
CC1CCCN(C(=O)c2ccc(-c3ccccc3Cl)o2)C1 (stereo unspecified) | -57 | -10 | -28 | 31 | 58* | -96
O=C(Nc1ccc(Oc2ccccc2)cc1)C1CC1 | 3 | -12 | -25 | 7 | 4 | -44
Cc1ccc(S(=O)(=O)Nc2ccc3c(c2)C(=O)N([C@@H](C)CO)C[C@H](C)[C@@H](CN(C)C(=O)c2ccccc2)OCCCC[C@H](C)O3)cc1 | . | . | . | . | . | -9

Screening data from PubChem.
